Assay results published in PubChem BioAssay AID651820 (National Center for Advancing Translational Sciences (NCATS), 2012).
The whole screen tested about 340,000 compounds, of which about 12,000 (3.5%) were called active. Another 18% or so got no clear call; they are omitted. This excerpt belongs to a sample that is enriched for actives. Unmarked numbers belong to inactive results. Calls follow the shape of the dose curve; as a rule, active = well fitted inhibition curve with a large enough effect; inconclusive = small, poorly fitted or top-dose-only effect, or another doubt; inactive = no such curve, though single readings can be large or run the other way.

test: qHTS Assay for Inhibitors of Hepatitis C Virus (HCV); conditions: Huh7.5.1 HCVcc-Cre infection, luciferase reporter, 44 h; series mostly up to 41.8 µM; activity change, negative = inhibition: at the top concentration
Summary of the method: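 1,000 cells/well; 4 h culture; + compound; + HCVcc-Cre (~0.5 moi); 44 h; luciferase substrate, RT 15 min; read 15 sec.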
% is scaled to controls: 0 for no effect and ±100 for the full control effect; potency is read from the fitted curve at half-maximal effect.

Row | SMILES | activity change, negative = inhibition | Potency
1 | c1ccc(CCc2ccccn2)cc1 | 21.4% | 
2 | CCNC(=S)N(CCc1c(C)[nH]c2ccc(C)cc12)Cc1ccco1 | 1.39% [at 8.37 µM] | 
3 | Cc1cc(Oc2ccc(Cl)cc2)nc(SCC(=O)c2ccccc2)n1 | -9.04% | 
4 | CCOC(=O)[C@H]1[C@H]2COc3ccc(OC)cc3[C@@H]2N2C(=O)c3ccc(F)cc3NC(=O)[C@@]12C | -4.19% | 
5 | Cc1nc(NC(=O)CN(C)S(=O)(=O)c2ccc(Cl)cc2)sc1C | -3.57% | 
6 | Cc1ccc2nc(Nc3ccccc3O)nc(-c3ccccc3)c2c1 | 10.8% | 
7 | CCOc1ccc(NC(=O)Nc2cc(C)ccc2OC)cc1 |  | 11.2 µM (active)
8 | CC(=O)Nc1ccc(NC(=O)COC(=O)c2ccccc2C(=O)c2ccccc2)cc1 | 5.01% | 
9 | Cc1nc2sc(C(c3ccco3)N3CCOCC3)c(O)n2n1 (stereo not drawn) | 0.269% | 
10 | Cc1ccccc1NC(=O)Cn1c(=O)n(CC2CCCO2)c(=O)c2ccccc21 (stereo not drawn) | 14.2% | 
11 | COc1ccccc1C(=O)c1ccccc1C(=O)c1ccccc1 | -3.41% | 
12 | Cc1ccc(S(=O)(=O)N2CCN(C(=O)c3ccc(-n4cncn4)c([N+](=O)[O-])c3)CC2)cc1 | -1.61% | 
13 | COc1ccc(S(=O)(=O)N2CCOCC2)cc1NC(=O)Cc1c(F)cccc1Cl | -2.06% | 
14 | COc1ccc2nc(Nc3nc(-c4ccncc4)cs3)sc2c1 | -22% | 
15 | CCOc1ncccc1C(=O)OCC(=O)N1c2ccccc2CC1C (stereo not drawn) | -0.457% | 
16 | Cc1csc(=O)n1CC(=O)Nc1ccc(S(C)(=O)=O)cc1 | 1.13% | 
17 | CCOC(=O)C1=C(c2ccccc2)NC(=S)NC1c1ccc(Cl)cc1 (stereo not drawn) |  | 11.2 µM (active)
18 | Cc1ccc(S(=O)(=O)N2CCCCC2)cc1NC(=O)[C@@H]1CCCN1C(=O)c1cccs1 | -2.57% | 
19 | CC1CCCC(C)N1C(=O)COC(=O)COc1ccccc1C#N (stereo not drawn) | 0.641% | 
20 | O=c1c2ccccc2ncn1CCc1ccncc1 | -0.693% | 
21 | Cc1ccc(-n2ncc3c(=O)n(-c4ccc(C)c(C)c4)c(-c4ccco4)nc32)cc1 |  | 3.98 µM (active)
22 | Cc1c(C(=O)Nc2cccc(S(=O)(=O)N3CCOCC3)c2)oc2ccccc12 |  | 14.1 µM (active)
23 | COCCn1c(SCc2nc3cc(OC)c(OC)cc3c(=O)[nH]2)nnc1-c1ccncc1 | 21.9% | 
24 | COc1ccc(S(=O)(=O)N2CCCCCC2)cc1C(=O)N(C)Cc1cccc(OC)c1OC | 1.99% | 
25 | CC(=O)N1c2ccc(S(=O)(=O)N3CCCC(C(=O)Nc4cccc(F)c4)C3)cc2CC1C (stereo not drawn) |  | 11.2 µM (active)
26 | COc1ccc(NC(=O)CCCNC(=O)Cn2cnc3sc4c(c3c2=O)CCCC4)cc1OC | -21% | 
27 | CCC1(C)COC(c2ccc(OC)c(OC)c2)OC1 (stereo not drawn) | 10.1% | 

Row | SMILES | activity change, negative = inhibition | Potency
28 | Cc1ccc(NC(=O)C(C)OC(=O)Cc2c[nH]c3ccccc23)cc1S(=O)(=O)N1CCOCC1 (stereo not drawn) | -6.29% | 
29 | CCOc1ccc2nc(N(CCN(C)C)C(=O)c3ccc4ccccc4c3)sc2c1 | -27.4% | 
30 | CC(C)CC(N=C1NC(C)(C)Cc2ccccc21)C(=O)O (stereo not drawn) | 11% | 
31 | CCCCCCCCCCOC(=O)Cn1c(COc2cccc(OC)c2)[n+](C)c2ccccc21 | -14.4% | 
32 | COc1ccc(C(=O)Nc2cccc(/C=C(/CCC(=O)O)c3nc4ccccc4s3)c2)cc1 | 10.6% | 
33 | O=C(CC1Sc2ccccc2NC1=O)NNc1ccc(Cl)c(Cl)c1 (stereo not drawn) | -2.07% | 
34 | CC(=O)NCCC(=O)Nc1cc(S(=O)(=O)N2CCCCC2)ccc1Oc1cccc(C)c1 | -8.53% | 
35 | COc1cc(CC(=O)NCc2cccs2)cc(OC)c1OC | 14.3% | 
36 | CCOC(=O)CC1COCCN1C(=O)c1cc(COc2ccc(F)c(F)c2)on1 (stereo not drawn) | -11.4% | 
37 | CCC(C)C1(C2CCCC2)NC(=O)NC1=O (stereo not drawn) | 5.9% | 
38 | COc1ccccc1N(CC(=O)N/N=C(\C)c1ccccc1O)S(=O)(=O)c1ccc(C)cc1 |  | 10 µM (active)
39 | O=C(CNC(=O)c1ccco1)NNC(=O)c1ccc(Br)cc1 | 20.7% | 
40 | O=C(COc1cccnc1[N+](=O)[O-])Nc1ccc(Cl)cc1F | 2.37% | 
41 | COc1ccccc1C(=O)Nc1ccc(Nc2ccccc2)cc1 |  | inactive
42 | COC(=O)[C@]1(Cc2ccccc2)N[C@H](CN(C)S(=O)(=O)c2ccc(OC(F)(F)F)cc2)[C@@H]2C(=O)N(Cc3ccccc3)C(=O)[C@@H]21 |  | 7.08 µM (active)
43 | Cc1c(Cl)c([N+](=O)[O-])nn1Cc1ccc(C(=O)N/N=C\c2cc(Cl)ccc2O)o1 |  | 12.6 µM (active)
44 | C[C@@H]1C[C@@H]2O[C@H]2/C=C\C=C\C(=O)Cc2c(Cl)c(O)cc(O)c2C(=O)O1 |  | 3.16 µM (active)
45 | Clc1nc(NC2CCCC2)nc(N2CCOCC2)n1 |  | 14.1 µM (active)
46 | COc1ccc(C(=O)COC(=O)C(O)c2ccccc2)c(OC)c1 (stereo not drawn) | 3.53% | 
47 | CC(=O)N1CCc2c(sc(NC(=O)CCS(=O)(=O)c3ccc(C)cc3)c2C(N)=O)C1 | 11.6% | 
48 | O=c1oc2ccccc2cc1-c1csc(Nc2ccc(O)cc2)n1 |  | 31.6 µM (active)
49 | COc1ccccc1OCCNC(=O)c1cc([N+](=O)[O-])cc([N+](=O)[O-])c1 | 10.3% | 
50 | CCOc1ccc(S(=O)(=O)N2CCCCC2)cc1NC(=O)CN1CCCC1c1cccs1 (stereo not drawn) |  | 4.47 µM (active)
51 | CCOC(=O)c1sc2nc(SC)nc(-c3ccccc3)c2c1N | -1.48% | 
52 | O=C(Nc1ccccc1-c1ccccc1)c1cccs1 | -24.9% | 
53 | O=C(/C=C/c1ccccc1[N+](=O)[O-])OC1CCCCC1=O (stereo not drawn) | -0.487% | 
